# Source: PubChem BioAssay
# Most compounds without a hit are left out; they make up all but 7.3% or so of the library.
# p53 reactivator: mutant p53 re-activation in reporter cells; H1299 p53-A138V BP100-luciferase reporter, luminescence, 24 h; Potency, µM (titrated, usually from 92.2 µM), for the others: top-dose activity change, positive = activation, most hits filed as activators; 320,000 tested, 0.063% active; AID 504706; further: % of control where 0% means no effect; nearly all actives have a fitted effect of over 45% in size
#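 H1299 (p53-null), stable ts p53-A138V + BP100-Luc; 1000 cells/well, Opti-MEM/10% FBS; cpd 4 pt, 1:5; 24 h, 37 deg C, 5% CO2; detection reagent 10 min RT; luminescence.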
# Rab9 prom act: Rab9 promoter activation; AID 485297; Huh7 Rab9 promoter-luciferase reporter, luminescence, 24 h; 320,000 tested, 2.8% active; Potency, µM (doses to about 9.22 µM), inactives show at the highest dose activation, negative = inhibition, most hits filed as activators; further: % of control where 0% means no effect; nearly all actives have a fitted effect of over 60% in size
#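 Luciferase signal after 10 min detection reagent at ambient indicates Rab9 promoter upregulation; stably transfected Huh7 cells were treated 24 h with compound in DMSO at 37 °C, 5% CO2.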
# NPC1 promoter act: NPC1 promoter activation; Potency, µM (highest dose often 9.22 µM), for the others: at the top dose activation, usual class: activators; AID 485313; 320,000 tested, 2.4% active; Huh7 NPC1 promoter luciferase reporter, 24 h; further: % of control where 0% means no effect; nearly all actives have a fitted effect of over 60% in size
#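 Stable NPC1-promoter luciferase Huh7 line; cpd (DMSO) 24 h, 37 °C, 5% CO2; Amplite luciferase reagent 10 min RT; luminescence readout. qHTS format.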
# FLuc counter: counter-screen for miR-21 project: firefly luciferase inhibitors or activators; P08659; purified FLuc, Km substrates, luminescence inhibition; Potency, µM (doses to about 57.5 µM), for inactives: at the highest dose activity change, negative = inhibition, usual class: inhibitors; 360,000 tested, 6.9% active; AID 588342;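 further: plate controls were vehicle for no effect and reference inhibitor for full effect; nearly all actives have a fitted effect of over 55% in size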
# Target sequence (P08659 whole entry, looked up): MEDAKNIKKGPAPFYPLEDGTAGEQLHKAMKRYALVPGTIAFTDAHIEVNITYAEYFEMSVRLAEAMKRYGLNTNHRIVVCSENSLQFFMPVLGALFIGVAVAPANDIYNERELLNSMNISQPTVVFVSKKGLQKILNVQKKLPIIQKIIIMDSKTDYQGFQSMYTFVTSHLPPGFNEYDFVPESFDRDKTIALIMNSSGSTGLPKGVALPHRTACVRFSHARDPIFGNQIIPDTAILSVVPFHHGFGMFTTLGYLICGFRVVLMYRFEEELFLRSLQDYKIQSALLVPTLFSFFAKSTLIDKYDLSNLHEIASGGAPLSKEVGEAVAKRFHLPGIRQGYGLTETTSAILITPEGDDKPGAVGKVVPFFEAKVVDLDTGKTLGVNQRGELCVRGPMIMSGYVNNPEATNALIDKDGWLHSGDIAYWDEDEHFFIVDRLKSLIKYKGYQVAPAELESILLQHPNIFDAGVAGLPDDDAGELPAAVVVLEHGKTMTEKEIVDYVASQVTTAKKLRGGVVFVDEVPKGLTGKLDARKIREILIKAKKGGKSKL
#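 Biochemical qHTS of compounds, final roughly 60 µM downward over six points, against 10 nM purified firefly luciferase using Km concentrations of substrates (10 uM D-luciferin, 10 uM ATP) in Tris acetate pH 7.5 buffer; luminescence output.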
# SMN2 splice up: increases expression of the SMN2 splice variant; HEK293 SMN2-luciferase splicing reporter, luminescence, 30-36 h; 210,000 tested, 2.8% active; Potency, µM (titrated, usually from 46.1 µM), for the others: top-dose activity change, positive = activation, most hits filed as activators; further: % of control where 0% means no effect; nearly all actives have a fitted effect of over 55% in size
#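 HEK293 cells carry an SMN2 […]–luciferase reporter in which exon 7 inclusion puts luciferase in frame. Cells were plated 10-12 h before compound addition, then incubated 30-36 h at 37C. ONE-Glo luminescence was read; sodium butyrate at 4.5 mM final served as control.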
# ELG1 genotox: induces genotoxicity in HEK293T cells with luciferase-tagged ELG1. 330,000 tested, 1.3% active. Potency, µM (top dose mostly 46 µM), for the others: top-dose activity change, positive = activation, hits mostly activators. AID 504466. HEK293T ELG1-luciferase reporter, luminescence, 16 h; further: % of control where 0% means no effect; nearly all actives have a fitted effect of over 60% in size
#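 Cells (2,000/well) expressing the ELG1-luciferase fusion are dosed by pin tool and kept 16 hr at 37 °C, 5% CO2. Signal comes from ONE-Glo luciferase reagent after 30 min at room temperature.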
# * = called active by the depositor; ? = inconclusive; / = no result shown; [ ] = another dose, or the depositor's remark. The call rests on the fitted dose curve; in most records, active means well fitted curve in the direction sought with a large enough effect; inconclusive means small, poorly fitted or top-dose-only effect, or another doubt; inactive means no such curve, though single readings can be large; an effect the other way counts as inactive or inconclusive. Potency means the concentration at half of the fitted maximal effect.
SMILES,p53 reactivator,Rab9 prom act,NPC1 promoter act,FLuc counter,SMN2 splice up,ELG1 genotox
Cc1nn(CCC(=O)N2CCN(c3ccccc3)CC2)c(C)c1S(=O)(=O)N1CCCC1,/,/,/,-1.0%,/,/
C=CCn1c(SCC(=O)Nc2cc(C)on2)nc2sc3c(c2c1=O)CCCC3,-0.6%,-1.1%,-1.3%,-0.8%,12.6µM*,-0.6%
COC(=O)c1c(NC(=O)c2c(OC)cccc2OC)sc2c1CCCC2,/,/,/,?,3.6%,/
O=C(O)c1cc(Br)ccc1NN=C1CCCCC1,17.7%,-0.9%,0.4%,?,-10.2%,3.7%
COc1ccccc1N(C)S(=O)(=O)c1ccc(C(=O)Nc2nccs2)cc1,-2.0%,-1.6%,-0.5%,-9.7%,/,-8.7%
COc1ccc(C2C(C(=O)Nc3ccccc3OC)=C(C)Nc3c(C(=O)Nc4ccccc4)cnn32)c(OC)c1 (centres undefined),/,/,/,-3.7%,/,/
N#Cc1c(/N=C/c2ccco2)sc2c1CCCCC2,?,3.55µM*,0.794µM*,0.169µM*,-9.5%,?
Cc1cccc(NC(=O)c2cccc(NC3=NC4CS(=O)(=O)CC4S3)c2)c1 (centres undefined),4.3%,2.0%,-3.8%,-6.3%,/,-2.8%
CCOC(=O)c1sc(NC(=O)c2ccncc2)c(C#N)c1C,13.7%,-9.3%,-1.5%,10.7µM*,-74.6%,-3.7%
CCc1ccc(NC(=O)CC2C(=O)N(c3cccc(C)c3)C(=O)N2CCC(C)C)cc1 (centres undefined),/,/,/,-5.1%,/,/
Cc1cc(OCc2cn3cccnc3n2)ccc1Cl,?,2.82µM*,?,21.3µM*,11.2µM*,8.2µM*
Cc1ccc(/C=[N+](\[O-])c2ccc(N(C)C)cc2)c2nsnc12,?,1.12µM*,?,1.35µM*,10µM*,11.7%
COC(=O)CN1C(=O)S/C(=C/c2ccc(N3CCCCC3)o2)C1=O,-8.5%,?,23.6%,19µM*,-11.5%,14.8%
CNC(=S)N/N=C/c1c(C)nn(-c2ccccc2)c1Cl,2.0%,28.9%,11.6%,?,?,?
O=C(Nc1cccc(NC(=O)c2ccc(-c3ccc(Br)cc3)o2)c1)c1ccco1,7.7%,19.2%,18.7%,2.69µM*,17.1%,-7.1%
C[C@@H]1CCC2[C@](C)(CO)C(O)CC[C@@]2(C)[C@@]12CC[C@](CO)(CCO)O2 (some centres undefined),/,/,/,/,-0.9%,/
Oc1oc(C=Nc2ccc(F)cc2F)c2ccccc12,1.1%,0.8%,-1.0%,5.1%,25.2%,-0.5%
COc1ccc2nc(/C=N/NC(=O)CCCCCNC(=O)OC(C)(C)C)ccc2c1,5.5%,3.98µM*,3.16µM*,10.7µM*,/,3.9%
COc1ccc(/C=C/C(=O)NNC(=O)c2ccncc2)c(OC)c1,-9.2%,-1.5%,0.0%,13.5µM*,/,-0.9%
CC(=O)COc1ccc2c3c(c(=O)oc2c1)CCCC3,5.2%,-2.5%,3.1%,-1.5%,-19.2%,28.8%
c1ccc(OCc2nc(-c3ccncc3)no2)cc1,8.9%,?,13.9%,?,/,10.2%
O=C(NCCCl)c1ccc(OCc2ccccc2)cc1Cl,8.8%,1.58µM*,?,?,12.6µM*,11.6%
Cc1ccc(CNC(=O)c2ccc(Cn3c(SCc4ccccc4F)nc4cccnc43)cc2)cc1,/,/,/,6.75µM*,/,/
Cc1ccc2nc(C)cc(N/N=C/c3ccccc3O)c2c1,/,10.9%,22.3%,-1.7%,/,7.8%
O=C(NCc1ccco1)c1ccc(Cn2c(SCc3ccccc3F)nc3cccnc32)cc1,/,/,/,8.49µM*,/,/
SMILES,p53 reactivator,Rab9 prom act,NPC1 promoter act,FLuc counter,SMN2 splice up,ELG1 genotox
COc1ccccc1Nc1nc2c(s1)CCC2,?,26.8%,27.5%,15.1µM*,-16.3%,15.8%
COc1cc(OC)cc(C(=O)NCC(=O)OCc2nc3ccccc3s2)c1,27.9%,?,13.9%,9.53µM*,/,?
Cc1ccn2cc(C(=O)Nc3ccccc3N3CCOCC3)nc2c1,25.3%,17.2%,20.7%,15.1µM*,-2.7%,3.4%
O=C1O[C@@H]([C@H](O)[C@H](O)[C@H](O)CO)[C@@H](O)[C@@H]1O,/,/,/,/,-8.0%[9.22 µM],/
Cc1[nH]n(C(N)=S)c(=O)c1N=Nc1ccc([N+](=O)[O-])cc1Cl,4.0%,29.6%,?,9.53µM*,/,1.0%
Cc1ccc(C)c(NC(=O)CN(C)S(=O)(=O)c2cccc3cccnc23)c1,-4.0%,1.2%,-1.2%,5.5%,17.1%,-8.7%
S=c1nc2ccccc2c2nc(-c3ccccc3)[nH]n12,?,17.1%,?,26.9µM*,-9.7%,8.7%
O=C1c2ccccc2C(=O)N1CCC1=CCCCC1,?,10.3%,5.6%,15.1µM*,21.4%,?
O=C1C=CC(=Nc2cccc3c(N=C4C=CC(=O)O4)cccc23)O1,/,/,/,/,-3.1%[9.22 µM],/
CCOC(=O)c1ccc(NC2=CC(c3ccc(O)c(OCC)c3)N(c3ccc(C(=O)OCC)cc3)C2=O)cc1 (centres undefined),/,/,/,3.9%,0.8%,/
Cc1cc(C(=O)CSc2ncccn2)c(C)n1-c1cccc(F)c1,?,1.41µM*,3.55µM*,2.39µM*,?,10.3µM*
COc1ccc(Nc2nc(N)nc(CSc3nccn3C)n2)cc1,-1.6%,1.78µM*,1.41µM*,21.3µM*,/,?
CCCc1nnc(N2C(=O)c3oc4ccc(F)cc4c(=O)c3C2c2ccc(C(=O)OC)cc2)s1 (centres undefined),/,/,/,-0.1%,12.7%,/
CC1CCc2sc(C(=O)NCC3CCCO3)cc2C1 (centres undefined),?,3.98µM*,2.82µM*,10.7µM*,/,?
